NRP1-CendR mod: modulators of CendR peptide binding to human neuropilin-1. O14786. FAM-RPARPAR peptide binding to NRP-1, fluorescence polarization. inhibition, % at 25 µM. 360,000 compounds, 0.85% hits;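 active = inhibition or corrected inhibition above about 18%, plus a signal ratio from 0.5 to 1.5, limit read from the data, passing the limit was not always enough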
DNA FID counter: displaces DNA intercalator in HCV helicase counter-screen | 290,000 compounds, 0.17% hits | inhibition, % at 7.9 µM | AID 1845 | DNA fluorescent intercalator displacement, fluorescence; in the data active = inhibition above about 37%;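 note: 0% = vehicle and 100% = reference compound; higher means more ethidium bromide displaced from hairpin DNA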
RAD52 anneal inh: RAD52 (human) annealing inhibition; P43351; recombinant RAD52 DNA annealing, FRET fluorescence; inhibition, % at 18.7 µM; 360,000 compounds, 0.46% hits; AID 651710;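 active = every replicate showing at least 50% inhibition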
Target sequence (P43351 whole entry, looked up): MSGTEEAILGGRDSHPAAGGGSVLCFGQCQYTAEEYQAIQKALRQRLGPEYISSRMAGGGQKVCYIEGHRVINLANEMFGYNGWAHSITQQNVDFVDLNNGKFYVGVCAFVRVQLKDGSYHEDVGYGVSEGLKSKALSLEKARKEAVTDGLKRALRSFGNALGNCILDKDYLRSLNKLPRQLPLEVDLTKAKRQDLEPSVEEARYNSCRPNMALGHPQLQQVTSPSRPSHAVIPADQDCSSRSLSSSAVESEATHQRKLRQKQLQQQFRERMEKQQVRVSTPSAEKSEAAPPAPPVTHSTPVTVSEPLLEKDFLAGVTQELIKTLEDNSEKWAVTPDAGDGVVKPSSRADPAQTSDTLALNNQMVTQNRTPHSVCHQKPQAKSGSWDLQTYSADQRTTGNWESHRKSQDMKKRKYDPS
miR-122 sensor: inhibitors of miR-122 in Huh7 cells. 340,000 compounds, 0.3% hits. activation (reporter increase), % at 12.5 µM. Huh7 miR-122 Renilla luciferase sensor, 48 h; neutral wells = 0, positive control = 100;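 active = mean replicate activation score at least 90 and every replicate individually at or above 90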;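 note: higher luciferase means less miR-122 activity so hits act as miR-122 inhibitors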
RAD54 inh: blocks human RAD54 Holliday junction branch migration | FAM/BHQ fluorescence | inhibition, % at 10.4 µM | 360,000 compounds, 0.14% hits;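 active = mean normalized replicate activity at least 40 and at least half of replicates scoring 40 or more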;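 note: 0% = median of neutral control wells and 100% = median of positive control wells; inhibitors cause a drop in the FAM fluorescence signal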
N-glyco inh: blocks N-linked glycosylation in D54 reporter cells. D54 ERlucT glycosylation luciferase reporter, 24 h; percent of 100 nM tunicamycin response. reporter increase, % at 12.5 µM. AID 588692. 360,000 compounds, 0.23% hits;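 active = mean luciferase reporter signal, scaled so untreated is 0 and the glycosylation-blocking control 100, at or above a set limit in every replicate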;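 note: luciferase carries N-glycosylation sites so blocking glycosylation raises the light; 0% = median of neutral control wells and 100% = median of 100 nM tunicamycin wells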
Starred values were filed as active, the others as inactive; ? = inconclusive; · = not tested or not shown; ! = a repeat was not active; [ ] = another dose, or the depositor's remark. Most compounds without a hit are left out; they make up all but 1.5% or so of the library.

SMILES | NRP1-CendR mod | DNA FID counter | RAD52 anneal inh | miR-122 sensor | RAD54 inh | N-glyco inh
COc1ccc(CC(=O)Nc2cccc(-c3nnc(-c4ccc(C)cc4)o3)c2)cc1OC | -5 | 0 | -3 | -18 | 2 | -10
CCCCCCCCN1C(=O)[C@H](CC(=O)NCCCN2CCCC2=O)C[C@@]2(C(=O)OC)CCCCC=C12 | 29* | · | -8 | · | · | ·
CC(C)NC(=O)N(C)C[C@H]1Oc2ncc(C#CC3CC3)cc2C(=O)N([C@@H](C)CO)C[C@@H]1C | · | · | -3 | 17[16.7 µM] | 6 | ·
COc1ccccc1NS(=O)(=O)c1cc(NC(=O)c2sccc2C)ccc1N1CCOCC1 | -12 | -16 | -18 | 84 | 1 | -5
C[C@H]1CCCCO[C@@H](CN(C)C(=O)Cc2ccccc2)[C@@H](C)CN([C@@H](C)CO)C(=O)c2cc(NS(=O)(=O)c3ccc(Cl)cc3)ccc2O1 | · | · | -7 | -11[16.7 µM] | -2 | ·
CCCN1CCC(NC(=O)Nc2ccc(OC)c(OC)c2)CC1 | 49* | 5 | · | -1 | -5 | -2
N#Cc1nc(-c2ccco2)oc1NCc1ccc(F)cc1 | 23* | -3 | · | 3 | 1 | -1
COc1ccc2c3c(n(C)c2c1)[C@@H](CO)N(CC1CC1)CC31CCN(C(=O)Nc2ccc(F)cc2F)CC1 | · | · | 3 | · | · | ·
O=C1C(Oc2ccccc2)C(c2cccs2)N1Cc1ccc2c(c1)OCO2 (configuration not stated) | 1 | -8 | · | 71 | 14 | -4
Nc1ccc(N=Nc2ccccc2)cc1[N+](=O)[O-] | 23* | · | 4 | · | 7 | -1
COc1ccccc1Nc1nc(NCCO)c2ccccc2n1 | · | 3 | · | · | · | ·
CC1=Nc2ccccc2N=C(NC(=O)CSC(=S)N2CCCCC2)C1c1ccccc1 (configuration not stated) | 37* | -10 | -25 | · | · | -6
Cc1ccc(C(=O)N/C(=C\c2ccc(-c3cccc([N+](=O)[O-])c3)o2)C(=O)NCCCN2CCOCC2)cc1 | -3 | 44* | 8 | · | 8 | -5
Cc1ccccc1-c1ccc2c(c1)O[C@H](CN(C)C(=O)C1CC1)[C@H](C)CN([C@H](C)CO)S2(=O)=O | · | · | 4 | · | 5 | ·
Cc1ccc(C(=O)/C=C/NCc2ccc(F)cc2)cc1 | 36* | -13 | · | · | · | 0
CCc1ccccc1N(CC(=O)N/N=C/c1ccc(OC(=O)OC)c(OC)c1)S(C)(=O)=O | 17 | -32 | · | 0 | -9 | 0
Cc1noc(C)c1NC(=O)Nc1ccc2c(c1)C(=O)N([C@@H](C)CO)C[C@@H](C)[C@H](CN(C)S(C)(=O)=O)O2 | · | · | -8 | -2[16.7 µM] | -9 | ·
OC(c1ccc(Cl)c(F)c1)c1ncc(-c2cccc(F)c2)[nH]1 (configuration not stated) | 6 | · | -4 | 124* | 6 | -2
Cc1cc(C(=O)CN2C(=O)c3ccccc3S2(=O)=O)c(C)n1-c1ccccc1 | -5 | -14 | · | -3 | -3 | -16
COc1ccc(N2C(=O)C3C(C2=O)C3(c2ccccc2)c2ccccc2)cc1 (configuration not stated) | 9 | -23 | 0 | · | · | 2
CCN1CCn2c3c(c4cc(Cl)ccc42)CCCC31 (configuration not stated) | -20 | 0 | · | 1 | 10 | -1
O=C(Cc1ccccc1)N1CC[C@@H]2[C@@H](CO)Nc3ccc(-c4cccc(F)c4)cc3[C@@H]21 | · | · | -1 | 109*[16.7 µM] | 7 | ·
OC(c1cc(Cl)cc(Cl)c1)c1ncc(-c2ccccc2F)[nH]1 (configuration not stated) | -6 | · | -11 | 150* | -7 | -2
CO[C@H]1CN(C)C(=O)c2ccc(NC(=O)Nc3cc(Cl)cc(Cl)c3)cc2OC[C@@H](C)NC[C@H]1C | · | · | 64* | · | 15 | ·
COc1ccc(C(C)=O)cc1CSc1nnnn1-c1ccc(O)cc1 | 4 | -10 | 3 | 3 | · | -4
SMILES | NRP1-CendR mod | DNA FID counter | RAD52 anneal inh | miR-122 sensor | RAD54 inh | N-glyco inh
Clc1ccc(CNc2nc(N3CCOCC3)nc(N3CCOCC3)n2)cc1 | -7 | -30 | · | 129* | -9 | -1
CCCNC(=O)[C@H]1N2C(=O)c3c(ccc(OC)c3OC)C2SC1(C)C (some centres not stated) | 28* | -10 | -3 | -4 | 0 | -1
COC(=O)[C@H]1[C@H](CO)[C@H]2Cn3c(ccc(-c4cccc(F)c4)c3=O)[C@H]2N1Cc1ccncc1 | · | · | -38 | · | · | ·
Cc1noc(C)c1S(=O)(=O)Nc1ccc2c(c1)C(=O)N([C@@H](C)CO)C[C@H](C)[C@@H](CN(C)S(=O)(=O)c1ccc(F)cc1)OCCCC[C@H](C)O2 | · | · | 75* | 8[16.7 µM] | -5 | ·
CCOc1ccc(NC(=O)CN2C(=O)C(C)SC(C)C2=O)cc1 (configuration not stated) | 25* | -2 | -2 | -3 | 10 | 2
OCCCn1c(C2CCCN2c2nc(-c3ccc(Cl)cc3)cs2)nc2cc(Cl)c(N3CCCCC3)cc21 (configuration not stated) | 30* | · | -20 | 6 | 0 | 6
CCOC(=O)c1ccc(NS(=O)(=O)c2cc(C)ccc2OC)cc1 | 0 | -20 | · | 373* | -8 | 0
CN1[C@@H]2c3ccc(-c4cccc(F)c4)c(=O)n3C[C@@H]2[C@@H](CO)[C@@H]1C(=O)NC1CCCCC1 | · | · | 14 | -3[16.7 µM] | -4 | ·
C[C@@H]1CN([C@@H](C)CO)C(=O)Cc2cc(N(C)C)ccc2O[C@H]1CN(C)Cc1ccc(C(=O)Nc2ccccc2N)cc1 | · | · | 19 | 113*[16.7 µM] | -7 | ·
C=C1CCN([C@@H](Cc2ccccc2)C(=O)Nc2ccc(OC)cc2)S(=O)(=O)c2ccccc21 | 27* | · | -19 | 2 | 1 | 0
CCOC(=O)c1sc2nc(N3CCOCC3)c3c(c2c1N)CC(C)(C)N(C)C3 | 3 | 21 | · | 7 | -4 | -2
O=C(NCCc1ccc(O)cc1)c1ccc(Cl)cc1 | 24* | -12 | · | -5 | 2 | -1
O=C(Nc1ccc(Cl)c(S(=O)(=O)N2CCOCC2)c1)C1=NN(c2ccccc2)C(=O)CC1 | 15 | · | -34 | -7 | 6 | 1
CN(C)C(=O)[C@@H]1[C@@H](CO)[C@@H]2Cn3c(ccc(C4=CCCCC4)c3=O)[C@@H]2N1CC1CC1 | · | · | -12 | 11[16.7 µM] | -3 | ·
COc1cccc(C(=O)Nc2nc(-c3ccc(S(=O)(=O)N4CCOCC4)cc3)cs2)c1 | -4 | 0 | · | 1 | -4 | -5
C[C@@H]1CN([C@@H](C)CO)C(=O)c2cc(NS(=O)(=O)c3cn(C)cn3)ccc2O[C@@H](C)CCCCO[C@@H]1CN(C)C(=O)c1ccncc1 | · | · | 12 | 3[16.7 µM] | -2 | ·
Cc1cccc(NS(=O)(=O)c2ccc(C3CCCCC3)cc2)c1 | -6 | -13 | · | ? | 5 | ·
CCCN1C[C@@H](C)[C@@H](OC)CN(C)C(=O)c2cc(NC(=O)Nc3ccccc3F)ccc2OC[C@@H]1C | · | · | -11 | · | 6 | ·
O=C(C[C@H]1C=C[C@H](NC(=O)C2CCOCC2)[C@@H](CO)O1)Nc1nccs1 | · | · | -13 | · | · | ·
CN(C)S(=O)(=O)c1ccc(N2CCCC2)c(C(=O)Nc2nccs2)c1 | -11 | · | -6 | · | 3 | 79*
COc1ccc2c(c1)OC[C@H]1[C@H]2N2C(=O)c3ccc(F)cc3NC(=O)[C@@]2(C)[C@H]1c1ccccc1 | 9 | · | -8 | 1 | -2 | 20
